Screens as filed in PubChem BioAssay.
FEN1 inhibitor – blocks human flap endonuclease 1; P39748; Recombinant FEN1 flap cleavage, fluorescence, 15 min; Potency, µM (titrated, usually from 114 µM), for inactives: top-dose activity change, negative = inhibition, usual class: inhibitors; 390,000 tested, 0.35% active; further: potency means the concentration at half of the fitted maximal effect; on the % scale 0 is the no-effect control and ±100 the full control effect; nearly all actives have a fitted effect of over 65% in size
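Read-out was taken twice, immediately and after 15 min, following addition of 50 nM substrate to 10 nM FEN1 that had sat with test compound for 15 min at room temperature. Curves came from a four-parameter Hill model.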
POLI inh – inhibitors of human DNA polymerase iota; Potency, µM (titrated, usually from 115 µM), without a hit: top-dose activity, negative = inhibition, usual class: inhibitors; Q9UNA4; 390,000 tested, 1% active; Pol iota fluorescent replication assay, 10 min; further: potency means the concentration at half of the fitted maximal effect
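Fluorescent replication assay read twice, at 0 min and 10 min after adding 50 nM (final) substrate. Enzyme (10 nM) and compounds were first incubated 15 min at room temperature; enzyme-free buffer wells were negative controls.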
POLB inh – inhibitors of human DNA polymerase beta; P06746; 340,000 tested, 1.3% active; Potency, µM (doses to about 114 µM), inactives show at the highest dose activity change, negative = inhibition, usual class: inhibitors; Pol beta primer extension/strand displacement, fluorescence kinetic; further: potency means the concentration at half of the fitted maximal effect; on the % scale 0 is the no-effect control and ±100 the full control effect
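Human Pol beta at 10 nM; strand-displacement substrate 50 nM final. Compound exposure 15 min at room temperature before start, reaction 10 min at room temperature.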
Pol eta inh-1 – inhibitors of human DNA polymerase eta; Q9Y253; recombinant Pol eta, fluorescent DNA replication assay; Potency, µM (top dose mostly 114 µM), for inactives: at the highest dose activity change, negative = inhibition, actives largely listed as inhibitors; 390,000 tested, 1.2% active; AID 588591; further: potency means the concentration at half of the fitted maximal effect; on the % scale 0 is the no-effect control and ±100 the full control effect
Target sequence (Q9Y253 whole entry, looked up): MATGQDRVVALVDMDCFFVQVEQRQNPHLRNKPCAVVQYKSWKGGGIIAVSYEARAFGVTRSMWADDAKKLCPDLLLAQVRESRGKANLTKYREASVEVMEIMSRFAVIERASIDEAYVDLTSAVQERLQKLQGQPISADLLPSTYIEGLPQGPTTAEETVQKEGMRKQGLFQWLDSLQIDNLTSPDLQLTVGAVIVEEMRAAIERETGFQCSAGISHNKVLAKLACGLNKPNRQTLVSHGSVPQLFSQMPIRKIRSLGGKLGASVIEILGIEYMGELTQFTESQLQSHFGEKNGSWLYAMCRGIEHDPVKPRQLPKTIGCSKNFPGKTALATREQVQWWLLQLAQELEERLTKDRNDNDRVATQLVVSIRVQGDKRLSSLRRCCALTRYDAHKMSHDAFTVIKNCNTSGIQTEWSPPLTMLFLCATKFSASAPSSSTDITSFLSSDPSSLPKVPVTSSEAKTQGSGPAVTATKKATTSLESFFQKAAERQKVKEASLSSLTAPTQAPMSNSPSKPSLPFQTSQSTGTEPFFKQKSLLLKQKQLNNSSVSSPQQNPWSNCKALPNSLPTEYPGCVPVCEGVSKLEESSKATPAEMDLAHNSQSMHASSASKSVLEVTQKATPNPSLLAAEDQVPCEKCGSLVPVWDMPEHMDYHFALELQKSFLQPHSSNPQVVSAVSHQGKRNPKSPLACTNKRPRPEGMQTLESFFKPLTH
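Pol eta (10 nM) was preincubated with compounds for 15 min at room temperature, after which fluorescent replication substrate (50 nM final) was added to start the reaction. Fluorescence was read kinetically at 0 and 10 min.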
Pol kappa inh-1 – inhibitors of human DNA polymerase kappa. purified Pol kappa, fluorescent DNA synthesis assay, 10 min. Potency, µM (top dose mostly 107 µM), for the others: at the highest dose activity, negative = inhibition, most hits filed as inhibitors. 400,000 tested, 0.53% active. AID 588579; further: potency means the concentration at half of the fitted maximal effect; on the % scale 0 is the no-effect control and ±100 the full control effect
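Readout: fluorescence, taken kinetically at 0 and 10 min. Conditions: 10 nM Pol kappa, 15 min RT compound preincubation, 50 nM substrate final. Controls: enzyme-free buffer wells.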
WRN helicase inh – inhibitors of human WRN helicase; 360,000 tested, 0.46% active; Q14191; Potency, µM (top dose mostly 114 µM), without a hit: at the top dose activity change, negative = inhibition, most hits filed as inhibitors; WRN helicase unwinding, fluorescent forked duplex, kinetic; further: potency means the concentration at half of the fitted maximal effect; on the % scale 0 is the no-effect control and ±100 the full control effect; nearly all actives have a fitted effect of over 55% in size
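Kinetic red-fluorescence monitoring (525/598 nm) tracks WRN helicase activity after 100 nM fluorophore-quencher forked duplex and 2 mM ATP are added to 20 nM enzyme pretreated 15 min at room temperature with compound.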
PGK validate – blocks T. brucei phosphoglycerate kinase | shares compounds with Pol kappa inh-1 | TbPGK coupled GAPDH assay, Kinase-Glo luminescence | Potency, µM (titrated, usually from 57.5 µM), inactives show top-dose activity change, negative = inhibition, actives largely listed as inhibitors | 500 tested, 79% active | AID 686980; further: potency means the concentration at half of the fitted maximal effect; on the % scale 0 is the no-effect control and ±100 the full control effect; nearly all actives have a fitted effect of over 65% in size
Pol iota confirm – Human Pol iota inhibitor confirmatory assay | shares compounds with Pol kappa inh-1 | Pol iota primer extension, TAMRA/BHQ fluorescence | Potency, µM, usual class: inhibitors | 1,500 tested, 77% active | AID 720496; further: potency means the concentration at half of the fitted maximal effect
GALK inh confirm – confirmation of human galactokinase (GALK) inhibitors. shares compounds with Pol eta inh-1. purified GALK, Kinase-Glo ATP depletion luminescence. Potency, µM (doses to about 115 µM), for the others: top-dose activity, negative = inhibition, most hits filed as inhibitors. 150 tested, 70% active
GALK redox cs – redox cycling activity in phenol red-HRP assay. AID 2035. shares compounds with Pol eta inh-1. Phenol red-HRP H2O2 redox cycling, absorbance 600 nm. 150 tested, 40% active. Potency, µM (titrated, usually from 115 µM), inactives show top-dose activity change, negative = H2O2 signal, usual class: inhibitors
HEK293 tox – reduces HEK-293 cell viability in GALK counter-screen; Potency, µM (titrated, usually from 46.1 µM), inactives show at the highest dose activity change, negative = cytotoxicity, usual class: inhibitors; AID 2547; shares compounds with Pol eta inh-1; HEK-293 viability, ATP luminescence (CellTiter-Glo), 24/48 h; 170 tested, 10% active; further: potency means the concentration at half of the fitted maximal effect; on the % scale 0 is the no-effect control and ±100 the full control effect
Pol kappa inh-2 – confirmation of human DNA polymerase kappa inhibitors. shares compounds with Pol eta inh-1. purified Pol-kappa, fluorescent strand-displacement substrate. Potency, µM, actives largely listed as inhibitors. 920 tested, 76% active. AID 720501; further: potency means the concentration at half of the fitted maximal effect
Pol eta inh-2 – confirmation of human DNA polymerase eta inhibitors | shares compounds with Pol eta inh-1 | Pol eta primer extension, TAMRA/BHQ fluorescence, 10 min | Potency, µM, usual class: inhibitors | 2,600 tested, 64% active | AID 720502; further: potency means the concentration at half of the fitted maximal effect
Active calls of the source: *; ? = inconclusive; . = no result given; [ ] = another dose, or the depositor's remark. Only some compounds are listed: those with a hit (about 2.4% of all), similar ones and a draw of the others. The call rests on the fitted dose curve; in most records, active means well fitted curve in the direction sought with a large enough effect; inconclusive means small, poorly fitted or top-dose-only effect, or another doubt; inactive means no such curve, though single readings can be large; an effect the other way counts as inactive or inconclusive.

SMILES	FEN1 inhibitor	POLI inh	POLB inh	Pol eta inh-1	Pol kappa inh-1	WRN helicase inh	Pol iota confirm	Pol kappa inh-2	Pol eta inh-2	others
C[n+]1cccc2cccc([O-])c21	?	1.58µM*	28.2µM*	22.4µM*	?	-14.8%[11.6 µM]	23.8*	.	42.6*	GALK inh confirm=23.7µM*;GALK redox cs=11.9µM*;HEK293 tox=4.9%
O=S(=O)(c1cccc(F)c1)N1CCN(c2nc(-c3cccs3)nc3ccccc23)CC1	-5.0%	19.9%	.	.	7.2%	.	.	.	.
COC1C(OC(=O)/C=C/C=C/C=C/C=C/C(=O)O)CCC2(CO2)C1C1(C)OC1CC=C(C)C (stereo not drawn)	.	.	.	.	-5.1%[60.1 µM]	.	.	.	.
O=C(Nc1nnc(SCCC2OCCO2)s1)C1CC(=O)N(c2ccccc2)C1 (stereo not drawn)	15.7%	?	?	?	-5.7%	-23.1%	.	.	.
CCc1ccccc1Nc1nn2c(=O)c3ccc(C(=O)NCc4cccs4)cc3nc2s1	-15.6%	79.4µM*	8.91µM*	?	-0.1%[60.1 µM]	.	?	?	.
C=CCn1c(SCC(=O)c2ccc(O)c(O)c2)nnc1-c1cccnc1	?	7.08µM*	1.26µM*	3.98µM*	28.2µM*	39.8µM*	33.6*	.	26.9*	PGK validate=3.66µM*
CC(C)(CS(=O)(=O)[O-])NC(=O)CC[N+](C)(C)CCO	39.8µM*	1.41µM*	2µM*	0.794µM*	22.4µM*	7.94µM*	.	.	8.49*	PGK validate=3.26µM*
O=C(O)C1=CCC=CC1C(=O)O (stereo not drawn)	.	.	.	5.01µM*	.	?	21.2*	.	15.1*	PGK validate=3.26µM*
COc1ccccc1-n1c(/C=C/c2c(C)n(C)c3ccccc23)nc2ccccc2c1=O	-22.1%	?	9.0%	-19.4%	-43.6%	.	.	.	.
NC1=NC(=O)/C(=C\c2ccco2)S1	50.1µM*	?	?	17.8µM*	39.8µM*	50.1µM*	16.8*	11.9*	26.9*
COc1ccc(C(=O)c2sc3nc(-c4ccccc4)ccc3c2N)cc1OC	?	?	12.6µM*	?	?	?	?	.	67.5*
CC(C)OC(=O)C(C(=O)C(F)(F)F)c1cc(NS(=O)(=O)c2ccc3ccccc3c2)c2ccccc2c1O (stereo not drawn)	?	?	-6.1%	?	-15.2%	?	.	.	.	GALK inh confirm=?;GALK redox cs=-0.9%;HEK293 tox=-14.4%
Cn1c(=O)n(CCCc2ccccc2)c(=O)c2c1nc1n2CCN1c1ccc(F)cc1	-5.7%	19.4%	?	-17.6%	-17.9%	.	.	.	.
COc1cc(C)cc(C(=O)O)c1C1=C(O)c2cccc(O)c2C(=O)C1=O	?	35.5µM*	28.2µM*	15.8µM*	50.1µM*	?	33.6*	.	23.9*
CCCCN(C(=O)c1cccc(-n2cccc2)c1)c1c(N)n(CCC)c(=O)[nH]c1=O	-1.8%	14.1µM*	.	15.8µM*	?	56.2µM*	29.9*	.	37.9*
Cc1cc(=O)oc2cc(NC(=O)COc3ccccc3[N+](=O)[O-])ccc12	13.0%	?	.	?	-19.3%	-34.6%[11.6 µM]	?	.	.
CCOC(=O)c1c(NC(C)=O)c2c3c(sc2n1Cc1nc(-c2ccccc2OCC)oc1C)CCCC3	0.2%	42.8%	30.6%	.	9.6%	.	.	.	.
CC(CNc1ccccc1O)C(=O)O (stereo not drawn)	-2.5%	?	8.91µM*	25.1µM*	?	-26.1%	.	.	60.1*	PGK validate=?
Cc1cc(C)n2c(SCC(=O)N(CCC#N)c3ccc4c(c3)OCCO4)nnc2n1	.	.	.	20µM*	.	-7.1%[11.6 µM]	26.7*	16.8*	47.8*
CC1COCC(C)N1C1=C(Cl)C(=O)c2ccccc2C1=O (stereo not drawn)	-21.7%	8.91µM*	.	-14.7%	-8.4%	-34.4%	42.3*	.	26.9*
COc1ccc(-c2c(C3C4C=CCCC4(C)C(=O)N3Cc3ccccc3)ccc3ccccc23)cc1 (stereo not drawn)	-10.6%	-0.2%	.	.	0.0%	.	.	.	.
COc1ccc(/C=C/C(=O)OCC(=O)NCc2ccco2)cc1OC	-2.0%	22.4µM*	39.8µM*	50.1µM*	?	-9.2%[11.6 µM]	?	.	?
CC(=C\C(=O)O)/C(=C/c1ccc(C)o1)C(=O)O	7.1%	?	20µM*	7.94µM*	?	-18.0%[11.6 µM]	33.6*	.	21.3*
O=C1/C(=C/c2ccc(O)c(O)c2)Oc2cc(O)ccc21	?	?	-29.7%	20µM*	28.2µM*	?	23.8*	.	33.8*
O=C(Nc1ccc(S(=O)(=O)Nc2ncccn2)cc1)c1ccc(N2CCCC2=O)cc1	-5.2%	?	?	44.7µM*	-45.3%	-30.6%[57.1 µM]	?	.	?
N#Cc1c(NC(=O)/C=C/C(=O)O)sc2c1CCN(Cc1ccccc1)C2	-29.1%	-27.2%	31.6µM*	28.2µM*	6.8%	-8.3%[11.6 µM]	47.4*	23.8*	47.8*
CCCCCC(=O)Nc1cccc(C2=NOC3(C2)C[C@H](C(N)=O)N(C(=O)c2ccccc2)C3)c1 (stereo partly drawn)	11.1%	?	1.6%	-7.4%	-15.1%	-4.2%	.	.	.
S=c1[nH]nc(-c2cc(-c3ccccc3)n[nH]2)n1/N=C/C=C/c1ccco1	?	14.1µM*	22.4µM*	22.4µM*	50.1µM*	?	?	23.8*	30.1*
